# Test results taken from the supplement of paper PMC10849652.
# About 7,900 targets were measured; listed, in parts, are those with a hit and a random draw of the rest. About 0.6% of all pairs of compound and target were hits. Unmarked numbers belong to inactive results.
# Assays:
# Test in all cases: log2 fold change, soluble protein after heating vs DMSO (PISA); higher = thermal stabilisation; K562 cells, 10 uM, 30 min; active = over 0.2 and 3.5 SD of the protein, either way, in both replicates (recomputed)
# [1] = compound: Cc1cn(-c2cc(NC(=O)c3ccc(C)c(Nc4nccc(-c5cccnc5)n4)c3)cc(C(F)(F)F)c2)cn1 [nilotinib]
# How it was run: (§1)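 K562 cells at 2×10^6 cells/mL were exposed to 10 μM compound for 30 min, then aliquots were heated for 3 min across 48°C-58°C, pooled, and extracted in PBS containing 0.5% NP-40 at 4°C. The supernatant after 21,000xg for 90 min was taken as soluble protein and measured by TMTpro 16plex LC-MS/MS with channel sums equalised. Thermal stability is reported relative to control samples, with values from duplicates. Fold changes are given on a log2 scale.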
# [2] = compound: Cc1nc(Nc2n[nH]c3c2CN(C(=O)N[C@H](CN(C)C)c2ccccc2)C3(C)C)c2sccc2n1
# How it was run: as §1
# [3] = compound: Cc1ncc(-c2ccnc(Nc3ccc(S(C)(=O)=O)cc3)n2)n1C(C)C
# How it was run: as §1
# [4] = compound: Cn1cc(-c2ccc3nnc(C(F)(F)c4ccc5ncccc5c4)n3n2)cn1
# How it was run: as §1
# [5] = compound: FC(F)(F)c1ccc(/C=C/c2nc(COc3ccc(CCCCn4ccnn4)cc3)co2)cc1 [mubritinib]
# How it was run: as §1
# [6] = compound: Cc1ccc(NC(=O)c2ccc(CN3CC[C@H](N(C)C)C3)c(C(F)(F)F)c2)cc1Nc1nccc(-c2cncnc2)n1 [bafetinib]
# How it was run: as §1
# [7] = compound: Cc1cccc(CC(=O)N2CCc3c2ccc(-c2cn(C)c4ncnc(N)c24)c3F)n1
# How it was run: as §1
# [8] = compound: Cc1nc(Nc2ncc(C(=O)Nc3c(C)cccc3Cl)s2)cc(N2CCN(CCO)CC2)n1 [dasatinib]
# How it was run: as §1
# [9] = compound: Cn1cc(-c2ccc3c(c2)CCN3C(=O)Cc2cccc(C(F)(F)F)c2)c2c(N)ncnc21
# How it was run: as §1
# [10] = compound: Cn1cncc1[C@@](N)(c1ccc(Cl)cc1)c1ccc2c(c1)c(-c1cccc(Cl)c1)cc(=O)n2C [tipifarnib]
# How it was run: as §1
# UniProt P15056, sequence (P15056 whole entry, looked up): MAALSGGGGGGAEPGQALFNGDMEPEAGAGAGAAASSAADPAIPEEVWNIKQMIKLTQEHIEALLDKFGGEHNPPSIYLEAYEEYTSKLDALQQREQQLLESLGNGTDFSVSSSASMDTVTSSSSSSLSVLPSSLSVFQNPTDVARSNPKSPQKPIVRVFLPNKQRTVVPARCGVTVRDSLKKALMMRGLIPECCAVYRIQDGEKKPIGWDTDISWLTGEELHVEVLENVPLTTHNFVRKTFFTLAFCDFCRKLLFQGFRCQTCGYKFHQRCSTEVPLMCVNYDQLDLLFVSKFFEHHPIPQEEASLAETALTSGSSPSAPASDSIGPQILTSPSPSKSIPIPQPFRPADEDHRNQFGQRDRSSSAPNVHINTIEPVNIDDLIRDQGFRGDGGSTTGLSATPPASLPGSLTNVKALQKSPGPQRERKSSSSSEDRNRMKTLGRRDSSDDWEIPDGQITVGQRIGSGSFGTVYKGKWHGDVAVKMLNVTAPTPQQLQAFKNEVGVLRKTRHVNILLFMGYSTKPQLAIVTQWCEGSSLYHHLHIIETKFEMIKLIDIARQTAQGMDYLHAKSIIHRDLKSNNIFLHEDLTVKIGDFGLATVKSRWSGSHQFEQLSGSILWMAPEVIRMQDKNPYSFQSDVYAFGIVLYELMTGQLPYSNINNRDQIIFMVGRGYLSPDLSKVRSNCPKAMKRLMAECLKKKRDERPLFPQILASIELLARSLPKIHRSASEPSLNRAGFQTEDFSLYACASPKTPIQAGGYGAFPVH
# UniProt Q9H0E9, sequence (Q9H0E9 whole entry, looked up): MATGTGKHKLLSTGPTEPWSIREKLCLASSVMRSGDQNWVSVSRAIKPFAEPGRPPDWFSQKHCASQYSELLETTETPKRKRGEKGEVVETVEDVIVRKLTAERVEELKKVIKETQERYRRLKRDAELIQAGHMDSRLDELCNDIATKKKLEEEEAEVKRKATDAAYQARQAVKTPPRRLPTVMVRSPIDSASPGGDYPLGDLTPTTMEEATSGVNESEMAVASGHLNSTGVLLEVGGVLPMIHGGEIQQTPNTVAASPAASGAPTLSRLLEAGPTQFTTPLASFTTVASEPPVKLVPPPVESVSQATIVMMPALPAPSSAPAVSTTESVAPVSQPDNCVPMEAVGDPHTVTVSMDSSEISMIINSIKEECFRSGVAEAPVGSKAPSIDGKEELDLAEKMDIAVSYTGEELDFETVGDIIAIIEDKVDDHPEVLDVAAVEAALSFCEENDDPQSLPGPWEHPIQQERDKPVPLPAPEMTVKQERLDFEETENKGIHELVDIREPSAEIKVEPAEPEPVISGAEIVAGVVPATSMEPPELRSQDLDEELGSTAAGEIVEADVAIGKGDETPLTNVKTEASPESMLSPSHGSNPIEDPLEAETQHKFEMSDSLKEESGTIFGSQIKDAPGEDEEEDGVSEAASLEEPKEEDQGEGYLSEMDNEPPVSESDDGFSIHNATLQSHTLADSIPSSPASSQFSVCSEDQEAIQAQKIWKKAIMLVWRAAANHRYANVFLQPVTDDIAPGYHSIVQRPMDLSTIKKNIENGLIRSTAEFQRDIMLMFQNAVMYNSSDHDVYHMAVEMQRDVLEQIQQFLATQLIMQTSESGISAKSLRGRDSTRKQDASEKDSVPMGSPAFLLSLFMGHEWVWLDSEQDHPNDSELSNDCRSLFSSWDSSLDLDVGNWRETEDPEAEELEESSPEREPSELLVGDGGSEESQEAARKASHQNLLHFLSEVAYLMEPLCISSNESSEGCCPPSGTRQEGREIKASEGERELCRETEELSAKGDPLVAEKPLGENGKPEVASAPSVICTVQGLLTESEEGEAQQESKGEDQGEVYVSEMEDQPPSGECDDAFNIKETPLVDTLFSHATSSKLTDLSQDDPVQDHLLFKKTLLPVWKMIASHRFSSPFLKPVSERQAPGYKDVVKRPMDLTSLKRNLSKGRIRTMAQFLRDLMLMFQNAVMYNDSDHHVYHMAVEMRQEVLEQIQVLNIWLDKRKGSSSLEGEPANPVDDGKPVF
# UniProt Q9BTE6, sequence (Q9BTE6 whole entry, looked up): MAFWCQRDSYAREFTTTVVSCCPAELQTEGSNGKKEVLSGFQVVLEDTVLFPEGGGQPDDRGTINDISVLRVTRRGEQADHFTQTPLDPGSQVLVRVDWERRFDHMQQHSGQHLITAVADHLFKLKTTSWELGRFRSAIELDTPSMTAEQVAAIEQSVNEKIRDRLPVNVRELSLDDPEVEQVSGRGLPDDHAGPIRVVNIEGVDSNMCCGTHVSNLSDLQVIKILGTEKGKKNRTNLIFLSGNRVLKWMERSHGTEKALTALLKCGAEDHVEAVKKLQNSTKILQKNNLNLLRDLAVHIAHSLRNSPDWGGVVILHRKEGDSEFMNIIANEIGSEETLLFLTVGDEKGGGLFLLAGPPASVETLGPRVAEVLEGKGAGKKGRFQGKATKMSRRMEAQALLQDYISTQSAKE
# UniProt Q9BUT1, sequence (Q9BUT1 whole entry, looked up): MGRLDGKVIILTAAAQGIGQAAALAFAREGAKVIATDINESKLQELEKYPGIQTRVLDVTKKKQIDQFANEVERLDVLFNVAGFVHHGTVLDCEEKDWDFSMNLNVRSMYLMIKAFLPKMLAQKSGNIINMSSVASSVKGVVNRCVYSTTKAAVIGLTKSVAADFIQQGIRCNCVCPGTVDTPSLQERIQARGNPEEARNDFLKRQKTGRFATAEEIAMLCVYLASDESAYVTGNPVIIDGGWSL
# UniProt Q14CW9, sequence (Q14CW9 whole entry, looked up): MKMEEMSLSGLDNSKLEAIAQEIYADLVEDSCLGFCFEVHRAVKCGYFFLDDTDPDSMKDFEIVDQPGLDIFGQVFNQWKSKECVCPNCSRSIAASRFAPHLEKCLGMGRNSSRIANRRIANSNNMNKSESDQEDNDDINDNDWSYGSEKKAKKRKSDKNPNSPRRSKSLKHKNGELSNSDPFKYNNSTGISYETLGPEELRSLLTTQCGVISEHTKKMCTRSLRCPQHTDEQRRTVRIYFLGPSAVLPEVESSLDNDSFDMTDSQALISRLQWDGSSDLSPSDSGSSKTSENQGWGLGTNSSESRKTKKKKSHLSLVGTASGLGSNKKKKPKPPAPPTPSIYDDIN
# UniProt P35612, sequence (P35612 whole entry, looked up): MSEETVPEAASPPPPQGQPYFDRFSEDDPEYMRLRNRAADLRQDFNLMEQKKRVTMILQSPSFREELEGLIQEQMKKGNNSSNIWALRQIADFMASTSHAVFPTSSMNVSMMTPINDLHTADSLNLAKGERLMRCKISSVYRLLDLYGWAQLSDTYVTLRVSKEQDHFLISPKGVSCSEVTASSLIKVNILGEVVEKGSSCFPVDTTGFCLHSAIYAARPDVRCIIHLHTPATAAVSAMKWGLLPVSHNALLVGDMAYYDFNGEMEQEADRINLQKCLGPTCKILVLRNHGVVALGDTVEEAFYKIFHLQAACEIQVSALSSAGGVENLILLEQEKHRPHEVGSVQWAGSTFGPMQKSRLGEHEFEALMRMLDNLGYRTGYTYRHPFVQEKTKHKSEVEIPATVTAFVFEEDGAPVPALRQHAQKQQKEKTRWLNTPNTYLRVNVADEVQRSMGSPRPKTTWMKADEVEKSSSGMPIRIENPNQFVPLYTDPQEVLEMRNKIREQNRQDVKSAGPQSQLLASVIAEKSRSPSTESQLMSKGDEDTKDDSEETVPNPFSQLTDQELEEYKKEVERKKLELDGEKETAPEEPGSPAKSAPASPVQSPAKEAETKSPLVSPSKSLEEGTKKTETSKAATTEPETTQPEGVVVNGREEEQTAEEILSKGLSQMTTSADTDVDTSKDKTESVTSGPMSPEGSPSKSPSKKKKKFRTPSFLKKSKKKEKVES
# UniProt O14727, sequence (O14727 whole entry, looked up): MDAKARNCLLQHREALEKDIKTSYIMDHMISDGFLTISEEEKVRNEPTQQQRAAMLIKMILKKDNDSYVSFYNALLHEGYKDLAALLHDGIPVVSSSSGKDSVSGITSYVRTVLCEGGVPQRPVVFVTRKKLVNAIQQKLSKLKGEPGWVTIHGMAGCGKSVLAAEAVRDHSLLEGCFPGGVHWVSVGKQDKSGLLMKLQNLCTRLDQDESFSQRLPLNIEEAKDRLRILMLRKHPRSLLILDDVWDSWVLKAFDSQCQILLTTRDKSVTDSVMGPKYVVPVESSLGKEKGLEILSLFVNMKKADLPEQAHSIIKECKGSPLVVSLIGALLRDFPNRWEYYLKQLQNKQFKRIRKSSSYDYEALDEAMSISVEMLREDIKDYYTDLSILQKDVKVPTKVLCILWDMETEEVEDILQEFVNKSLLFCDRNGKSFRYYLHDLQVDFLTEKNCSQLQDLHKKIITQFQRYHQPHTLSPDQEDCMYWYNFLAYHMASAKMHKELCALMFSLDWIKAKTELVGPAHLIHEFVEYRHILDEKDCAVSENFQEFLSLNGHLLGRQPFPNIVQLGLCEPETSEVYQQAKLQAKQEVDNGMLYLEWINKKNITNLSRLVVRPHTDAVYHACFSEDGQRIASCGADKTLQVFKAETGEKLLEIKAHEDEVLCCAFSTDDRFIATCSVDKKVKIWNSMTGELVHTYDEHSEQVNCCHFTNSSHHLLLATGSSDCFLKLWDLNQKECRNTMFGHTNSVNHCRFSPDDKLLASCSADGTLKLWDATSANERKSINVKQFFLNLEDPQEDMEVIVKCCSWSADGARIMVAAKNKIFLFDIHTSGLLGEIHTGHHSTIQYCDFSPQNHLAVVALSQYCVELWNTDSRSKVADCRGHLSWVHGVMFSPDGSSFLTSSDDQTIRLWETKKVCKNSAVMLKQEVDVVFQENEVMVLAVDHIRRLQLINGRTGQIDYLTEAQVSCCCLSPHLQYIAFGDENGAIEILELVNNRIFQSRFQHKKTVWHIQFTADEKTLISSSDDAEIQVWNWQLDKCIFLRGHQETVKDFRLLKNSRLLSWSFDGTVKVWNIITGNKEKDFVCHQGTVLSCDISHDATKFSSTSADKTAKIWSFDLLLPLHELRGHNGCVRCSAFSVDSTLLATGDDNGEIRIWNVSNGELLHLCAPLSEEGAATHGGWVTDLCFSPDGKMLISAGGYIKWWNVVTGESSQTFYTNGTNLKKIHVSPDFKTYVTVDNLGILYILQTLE
Target,log2 fold change [1],log2 fold change [2],log2 fold change [3],log2 fold change [4],log2 fold change [5],log2 fold change [6],log2 fold change [7],log2 fold change [8],log2 fold change [9],log2 fold change [10]
"BRAF, A0A2R8Y8E0",-0.419,0.112,-0.236,0.052,0.113,–,–,–,–,–
BRD8 isoform 2 (UniProt Q9H0E9),–,–,–,-0.038,–,-0.057,0.064,-0.136,-0.022,-0.038
ADD1 isoform 4 (UniProt P35611),–,–,–,–,–,-0.034,0.033,–,0.114,–
BRD2 isoform 2 (UniProt P25440),–,–,–,–,–,0.136,0.476,-0.32,0.11,-0.171
BDH2 (UniProt Q9BUT1),–,–,–,-0.032,0.274,0.114,0.069,0.031,0.063,0.017
ATXN7L3 isoform 2 (UniProt Q14CW9),0.024,0.043,-0.054,0.03,0.086,-0.123,–,–,–,–
ADD2 isoform 9 (UniProt P35612),–,–,–,-0.002,-0.125,0.021,–,–,–,0.149
APOBEC3G (UniProt Q9HC16),0.028,0.079,0.028,-0.042,0.03,-0.016,–,0.075,–,-0.012
ABCA3 (UniProt Q99758),–,–,–,0.019,–,0.164,-0.053,-0.027,-0.022,0.058
ARHGAP4 isoform 2 (UniProt P98171),-0.137,0.436,-0.174,-0.046,-0.164,0.709 (active),–,-0.097,-0.06,0.161
AIF1 (UniProt P55008),–,–,–,0.153,–,0.035,–,–,–,0.051
ANGEL1 (UniProt Q9UNK9),–,–,–,-0.063,–,0.015,–,–,–,–
AFDN isoform 1 (UniProt P55196),–,–,–,0.07,0.031,-0.053,-0.077,-0.152,-0.027,–
ATF7 isoform 6 (UniProt P17544),-0.026,-0.081,-0.019,-0.266,0.018,0.02,–,0.504 (active),0.055,0
BAIAP2 isoform 4 (UniProt Q9UQB8),–,–,–,–,–,–,–,–,-0.018,–
AARSD1 (UniProt Q9BTE6),0.029,-0.078,-0.012,–,0.066,0.142,–,-0.606,0.121,-0.19
AFG1L (UniProt Q8WV93),-0.061,-0.048,0.043,0.109,0.031,-0.041,–,-0.023,0.077,0.19

Target,log2 fold change [1],log2 fold change [2],log2 fold change [3],log2 fold change [4],log2 fold change [5],log2 fold change [6],log2 fold change [7],log2 fold change [8],log2 fold change [9],log2 fold change [10]
AUNIP isoform 2 (UniProt Q9H7T9),–,–,–,–,–,–,–,-0.284,-0.006,-0.844 (active)
BAP18 isoform 3 (UniProt Q8IXM2),–,–,–,–,0.117,–,-0.182,–,–,–
AUH (UniProt Q13825),–,–,–,0.007,0.048,-0.102,0.024,0.145,-0.072,-0.011
BRAF (UniProt P15056),–,-0.099,-0.014,0.01,-0.059,0.067,0.019,–,0.03,-0.034
ALDH2 isoform 2 (UniProt P05091),–,–,–,0.244,–,-0.029,-0.124,–,–,0.015
ALKBH4 (UniProt Q9NXW9),–,–,–,0.017,-0.122,0.038,0.087,0,-0.022,-0.001
ARMC8 isoform 6 (UniProt Q8IUR7),-0.034,-0.079,-0.052,–,–,-0.012,–,–,–,–
AGAP3 isoform 4 (UniProt Q96P47),0.138,-0.016,-0.049,-0.082,-0.156,-0.144,–,–,-0.077,-0.012
APAF1 (UniProt O14727),-0.058,-0.015,-0.268,-0.016,-0.032,–,0.042,-0.121,-0.122,-0.152
ACTR3B (UniProt Q9P1U1),0.036,-0.082,-0.001,-0.051,–,–,0.035,–,–,0.129
ADD3 isoform 2 (UniProt Q9UEY8),–,–,–,-0.026,-0.007,–,0.05,-0.116,0.152,-0.067
ACOX3 (UniProt O15254),0.159,-0.028,0.107,–,-0.241,0.053,–,–,-0.009,0.272
ARL4A (UniProt P40617),–,–,–,–,0.078,0.145,–,–,–,–
BRMS1 (UniProt Q9HCU9),–,–,–,–,0.179,–,0.029,0.035,–,–
AP4S1 (UniProt Q9Y587),-0.015,-0.016,0.072,–,-0.013,0.068,–,-0.036,-0.103,0.076
AKNA (UniProt Q7Z591),–,–,–,–,–,–,–,–,-0.134,0.215
